Measured values from PubChem BioAssay AID485346 (Sanford-Burnham Center for Chemical Genomics, 2010).
Among all 330,000 compounds or so, about 10,000 (3%) were called active. This excerpt belongs to a sample that is enriched for actives. Values without a mark were called inactive.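 Rule for the calls: active = inhibition of at least 50% at 8 µM in the primary screen; inactive = the rest.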

These compounds were tested against Protein Mdm4 (Homo sapiens) + E3 ubiquitin-protein ligase Mdm2 (Homo sapiens) (UniProt O15151+Q00987) (assay: inhibitors of human Mdm2-MdmX association, primary screen, cell-based, luminescence, split luciferase, SaOS-2, uHTS (AID 485346)). Conditions: SaOS-2 split-luciferase Mdm2/MdmX complementation, at 8 µM, active compounds read high.
Sequence of Protein Mdm4 (Homo sapiens) + E3 ubiquitin-protein ligase Mdm2 (Homo sapiens) (O15151 whole entry, looked up): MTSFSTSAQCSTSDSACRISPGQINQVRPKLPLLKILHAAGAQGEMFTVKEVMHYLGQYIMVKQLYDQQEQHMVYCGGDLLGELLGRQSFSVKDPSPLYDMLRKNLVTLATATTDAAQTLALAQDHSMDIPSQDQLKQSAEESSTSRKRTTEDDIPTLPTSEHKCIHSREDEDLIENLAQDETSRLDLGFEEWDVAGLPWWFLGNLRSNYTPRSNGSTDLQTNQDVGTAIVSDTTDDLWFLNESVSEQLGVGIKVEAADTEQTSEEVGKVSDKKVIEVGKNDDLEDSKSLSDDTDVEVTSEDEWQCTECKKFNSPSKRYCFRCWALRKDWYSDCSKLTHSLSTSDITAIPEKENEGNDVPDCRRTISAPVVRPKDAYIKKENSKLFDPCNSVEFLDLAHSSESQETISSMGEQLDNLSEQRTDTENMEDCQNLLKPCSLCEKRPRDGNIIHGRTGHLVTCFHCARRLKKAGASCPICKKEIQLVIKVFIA
Sequence of Protein Mdm4 (Homo sapiens) + E3 ubiquitin-protein ligase Mdm2 (Homo sapiens) (Q00987 whole entry, looked up): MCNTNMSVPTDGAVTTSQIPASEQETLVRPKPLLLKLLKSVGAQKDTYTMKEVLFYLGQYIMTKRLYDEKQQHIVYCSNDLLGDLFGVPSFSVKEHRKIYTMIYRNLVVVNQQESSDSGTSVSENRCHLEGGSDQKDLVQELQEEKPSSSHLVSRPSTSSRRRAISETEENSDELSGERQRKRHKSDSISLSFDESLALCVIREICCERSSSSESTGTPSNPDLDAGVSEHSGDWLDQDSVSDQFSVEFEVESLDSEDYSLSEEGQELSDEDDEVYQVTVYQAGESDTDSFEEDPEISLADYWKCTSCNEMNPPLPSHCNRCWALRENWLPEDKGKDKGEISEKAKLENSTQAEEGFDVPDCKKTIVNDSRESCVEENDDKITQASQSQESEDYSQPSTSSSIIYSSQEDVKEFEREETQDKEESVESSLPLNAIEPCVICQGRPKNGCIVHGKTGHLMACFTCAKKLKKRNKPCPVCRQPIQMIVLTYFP

Question: `O=C1c2ccccc2C(=O)C1c1ccccc1F` was tested. Which inhibition did it give?
Answer: Its inhibition is -3.2%.

Question: For `CCOc1ccccc1NC(=O)Cc1cccs1`, which inhibition is on record?
Answer: Its inhibition is 2.43%.

Question: How did the inhibition turn out when `COc1ccc(CNS(=O)(=O)c2ccc(-c3cnc(C4CC4)o3)cc2)cc1` was run?
Answer: The inhibition was 15.3%.

Question: Which inhibition does the source give for `N/C(=N\OC(=O)Cc1ccccc1[N+](=O)[O-])c1ccc(Br)cc1` here?
Answer: The inhibition was -0.461%.

Question: For `Cc1cc(Nc2cccc(C)c2C)n2ncnc2n1`, which inhibition is on record?
Answer: Its inhibition is -28.4%.

Question: How did the inhibition turn out when `O=C(O)CC12CC3CC(C1)CC(n1ncc(NCc4ccc(F)cc4)c(Cl)c1=O)(C3)C2` was run?
Answer: Its inhibition is -8.77%.

Question: For `C#CCOCCOCCOCCNc1nc(N2CCN(C(=O)CCCCCCCCCCNC(=O)[C@H](CCCCN)n3cc(C)nn3)CC2)nc(N2CCN(C(=O)CCCCCCCCCCNC(=O)[C@H](CO)n3cc(CCCSC)nn3)CC2)n1`, which inhibition is on record?
Answer: The inhibition was 52.3% (active).

Question: For `Cc1ccc(-c2cn3cc([N+](=O)[O-])ccc3n2)cc1`, which inhibition is on record?
Answer: The inhibition was -68.9%.

Question: Which inhibition does the source give for `Clc1ccc(-c2nc3ccccn3c2CN2CCSCC2)cc1` here?
Answer: The inhibition was 15.3%.

Question: `CC(C)c1nnc(NC(=O)C2CC(=O)N(CCc3ccc(F)cc3)C2)s1` (stereo unspecified) was tested. Which inhibition did it give?
Answer: Its inhibition is -16.4%.

Question: For `NC(N)=N/N=C/c1ccc(OCc2ccc(Cl)cc2Cl)cc1`, which inhibition is on record?
Answer: The inhibition was 97.6% (active).

Question: How did the inhibition turn out when `CN1CCN(C2Cc3ccc(Cl)cc3Sc3ccc(F)cc32)CC1` (stereo unspecified) was run?
Answer: The inhibition was 54.3% (active).

Question: For `Cc1cccc(NS(=O)(=O)c2cccc(C(=O)NNC(=O)c3ccccc3O)c2)c1`, which inhibition is on record?
Answer: The inhibition was 46%.

Question: `CC1CN(C(=O)CCC(=O)NCCCN2CCC(Cc3ccccc3)CC2)c2cc(Cl)ccc2O1` (stereo unspecified) was tested. Which inhibition did it give?
Answer: The inhibition was 90.6% (active).

Question: Which inhibition does the source give for `CCOc1ccc(CN2CCN(Cc3ccc4cc(F)ccc4n3)CC2CCO)cc1` (stereo unspecified) here?
Answer: The inhibition was -16.3%.

Question: `CCCN(CCC)C(=S)Nc1cc(C(=O)OC)ccc1C(=O)OC` was tested. Which inhibition did it give?
Answer: The inhibition was 9.38%.

Question: For `Cc1cc([N+](=O)[O-])c(-c2ccc(/C=N/n3cnnc3)o2)cc1Cl`, which inhibition is on record?
Answer: Its inhibition is 26.5%.

Question: With `CCOc1cc(NC(=O)c2ccco2)c(OCC)cc1NC(=O)COc1ccccc1` as the compound, how does the inhibition read?
Answer: Its inhibition is 55.2% (active).

Question: With `Cc1cccc(NC(=O)CSC(N)=O)c1C` as the compound, how does the inhibition read?
Answer: Its inhibition is 2.96%.

Question: Which inhibition does the source give for `CN1C(=O)C2(OCCCO2)c2cc(Cl)ccc21` here?
Answer: Its inhibition is 2.45%.

Question: Which inhibition does the source give for `Cc1nnc(SC(C(=O)Nc2cc(Cl)cc(Cl)c2)c2ccccc2)[nH]c1=O` (stereo unspecified) here?
Answer: Its inhibition is -11%.

Question: Which inhibition does the source give for `CN(CC1CCCO1)S(=O)(=O)c1ccc(C(=O)Nc2ccc(F)cc2)cc1` (stereo unspecified) here?
Answer: The inhibition was 14.6%.

Question: How did the inhibition turn out when `CC1(C)CC(=O)C=C(NCc2ccncc2)C1` was run?
Answer: Its inhibition is 27.3%.

Question: How did the inhibition turn out when `Cc1nc(Nc2ccc(S(=O)(=O)N3CCCC3)cc2)c2nnn(Cc3ccccc3)c2n1` was run?
Answer: The inhibition was 3.4%.

Question: `C=CCC[C@H](Cc1ccc(F)cc1)C(=O)OC[C@@H](Cc1c[nH]c2ccccc12)NC(=O)[C@H](CC=C)CC(=O)N[C@H](CO)Cc1ccccc1` was tested. Which inhibition did it give?
Answer: Its inhibition is 38.1%.

Question: How did the inhibition turn out when `Cc1nn(Cc2ccccc2)c(C)c1C(=O)NCCN1C(=O)S/C(=C\c2ccc(F)cc2)C1=O` was run?
Answer: The inhibition was 26.7%.
